This is a sample that favours compounds with a hit; in the whole collection about 5.4% have one here.
Vaccinia mCherry – qHTS for Stage-Specific Inhibitors of Vaccinia Orthopoxvirus: mCherry Reporter Primary qHTS | 310,000 compounds, 0.63% hits | Vaccinia virus mCherry reporter infection, fluorescence | AID 720579, 2013 | Potency, µM (top dose mostly 36.5 µM), most hits filed as inhibitors; calls by dose curve; tested in A549 cells; note: nearly all actives have a fitted effect of over 35% in size
FMDV inh – High Throughput Screening for Foot and Mouth Disease Virus Antivirals | FMDV antiviral cell-based qHTS | 410,000 compounds, 1.2% hits | Potency, µM (series often up to 57.9 µM), usual class: inhibitors; calls by dose curve; tested in HEK293T cells; note: read-out not given here; nearly all actives have a fitted effect of over 45% in size
Marburg entry inh – qHTS for inhibitors of binding or entry into cells for Marburg Virus | Marburg virus pseudotyped entry inhibition, cell reporter | Potency, µM (highest dose often 37.8 µM), usual class: inhibitors | 300,000 compounds, 1.8% hits | AID 540276, 2011; calls by dose curve; tested in HEK293 cells
Lassa entry inh – qHTS for Inhibitors of binding or entry into cells for Lassa Virus | Lassa virus pseudotype entry inhibition, cell reporter | Potency, µM (titrated, usually from 37.9 µM), usual class: inhibitors | 300,000 compounds, 1.2% hits | AID 540256, 2011; calls by dose curve; tested in HEK293 cells; note: nearly all actives have a fitted effect of over 50% in size
Vaccinia Venus – qHTS for Stage-Specific Inhibitors of Vaccinia Orthopoxvirus: Venus Reporter Primary qHTS; Vaccinia virus Venus reporter expression, fluorescence; Potency, µM (highest dose often 36.5 µM), hits mostly inhibitors; 330,000 compounds, 0.46% hits; AID 720580, 2013; calls by dose curve; tested in A549 cells; note: nearly all actives have a fitted effect of over 30% in size
Sm TGR block – qHTS Assay for the Inhibitors of Schistosoma Mansoni Peroxiredoxins. Schistosoma mansoni thioredoxin glutathione reductase (TGR), Q962Y6. purified TGR, DTNB reduction, TNB absorbance 405 nm. Potency, µM (top dose mostly 114 µM), most hits filed as inhibitors. 360,000 compounds, 3% hits; active = well fitted inhibition curve with a large enough effect; inconclusive = small, poorly fitted or top-dose-only effect; inactive = no such curve, though single readings can be large or run the other way; note: nearly all actives have a fitted effect of over 60% in size
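TGR 20 nM + NADPH 100 uM (dispensed conc.), cpd preinc 15 min RT; start with NADPH (500 uM addition) then DTNB (15 mM addition). Kinetic TNB absorbance, 405 nm filter. Four-parameter Hill fit across titration.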
Numbers stand for hits; 0 = inactive; ? = inconclusive; - = not tested or not shown; [ ] = remark or other dose.

SMILES	Vaccinia mCherry	FMDV inh	Marburg entry inh	Lassa entry inh	Vaccinia Venus	Sm TGR block
O=C(CSc1nccn1Cc1ccc(Cl)cc1)Nc1nc2ccccc2s1	0	0	-	0	0	0
COc1ccccc1N1CCN(CC(=O)c2ccc3ccn(C(C)=O)c3c2)CC1	0	0	0	-	0	25.1µM
O=C(CCCOc1ccc(Cl)cc1Cl)N/N=C/c1ccccc1	0	0	?	?	?	0
COc1cccc(/C=C2\CCC(C3CCCC3)C2=O)c1 (stereo unspecified)	0	0	0	0	0	39.8µM
O=C1c2ccccc2C(=O)N1Cc1nc2ccccc2c(=O)n1CCCN1CCOCC1	-	0	0	0	-	35µM
COc1ccccc1N1CCN(C(c2ccccc2)c2nnnn2Cc2ccccc2)CC1 (stereo unspecified)	0	-	-	-	0	-
Oc1ccc(NCc2ccc(OCc3ccccc3Cl)cc2)cc1	0	0	?	?	0	35.5µM
Cn1cnc([N+](=O)[O-])c1Sc1ncnc2nc[nH]c12	0	?	18µM	?	0[7.34 µM]	10µM
CCc1ccc(Cn2c(CNS(=O)(=O)c3ccc(Cl)s3)nc3cccnc32)cc1	0	0	-	0	0	0
Cc1ccc(C)c(NC(=O)C2CCCN(S(=O)(=O)c3cccc4nsnc34)C2)c1 (stereo unspecified)	0	0	0	0	0	0
Cc1ccc(N(C)S(=O)(=O)c2cccc(C(=O)Nc3nc4ccccc4[nH]3)c2)cc1	0	0	12µM	16µM	?	0
O=C1/C(=C\c2ccccc2)CCC/C1=C/c1ccccc1	0	0	?	?	0	-
O=C(/C=C/c1ccc2c(c1)OCO2)c1c(O)n(CCc2ccccc2)c(=O)[nH]c1=O	0	12.6µM	0	?	0	0
CCOc1ccccc1C1Nc2ccccc2-c2nnc(SCc3ccccc3)nc2O1 (stereo unspecified)	0	0	0	0	0	0
COc1cc(-c2ccc3c(=O)c4ccccc4n(C)c3c2)cc(OC)c1OC	0	?	-	-	?	0
Cc1ccc(NC(=O)CSc2nc3ccc(NC(=O)COc4ccc(C)cc4)cc3s2)cc1	?	0	0	0	?	0
COc1ccccc1-c1ccnc(-n2ncc(C(=O)N[C@H]3CCCCNC3=O)c2C2CC2)n1	0	0	-	-	0	-
CCN1CCN(C(=O)CS(=O)(=O)Cc2nc(-c3ccccc3C)oc2C)CC1	0	0	0	0	0	0
COC(=O)C1=C(O)/C(=C\c2ccc(O)c(OC)c2)N=C1C	-	0	?	0	-	50µM
COC(=O)c1cc(C(=O)OC)cc(N2C(=O)CC(NNC(=O)c3ccccc3Br)C2=O)c1 (stereo unspecified)	-	0	0	0	-	?
CCOC(=O)CS(=O)(=O)c1nc(-c2ccc(F)cc2)cc(C(F)(F)F)n1	-	?	?	?	10µM	2.8µM
COc1ccc(C(=O)Nc2ccc(OCC(F)(F)C(F)F)c(C(F)(F)F)c2)cc1OC	?	?	?	18µM	?	0
COc1cc(/C=C/C(C)=NNc2ccccc2)ccc1O	3.5µM	0	?	0	0	-
O=C(NC[C@@H]1CCCN2CCCC[C@H]12)c1cnn(-c2nccc(-c3ccco3)n2)c1C1CC1	0	0	-	-	0	-
S=C(Nc1ccccc1Cl)Nc1ccc(Cl)cc1Cl	-	?	0	0	0	25µM
SMILES	Vaccinia mCherry	FMDV inh	Marburg entry inh	Lassa entry inh	Vaccinia Venus	Sm TGR block
COc1ccc(C2C(C#N)=C(N)Oc3cc4c(cc32)OCO4)cc1 (stereo unspecified)	?	-	5.8µM	?	0	0
CC(=O)c1cccc(NC(=O)CN2C(=O)CC(c3ccc(C)cc3C)=Nc3ccccc32)c1	0	0	-	?	0	0
COCCNc1nc(NCc2ccccc2OC)c2sccc2n1	?	?	-	-	0	-
CCc1ccc(/C=C2/SC(=S)N(CCC(=O)NCCCN3CCOCC3)C2=O)cc1	?	0	0	0	0	0
Cc1ccc(S(=O)(=O)NCCc2nnc3ccc(SCc4ccccc4F)nn23)cc1	0	0	-	?	0	0
O=C(Nc1cnn(Cc2ccc(Cl)cc2)c1)c1ccc([N+](=O)[O-])cc1	?	?	11.2µM	?	?	0
Cc1ccc(-n2nc(C(=O)N3CCCCC3C)c(=O)n(C)c2=O)cc1 (stereo unspecified)	0	0	-	0	0	0
CCOc1ccc(CCNc2ncnc3onc(-c4ccc(Cl)cc4)c23)cc1	0[7.34 µM]	?	-	0	0[7.34 µM]	0
Cc1nc(-c2ccc(Cl)cc2)sc1CCNC(=O)c1ccco1	0	0	-	0	0	0
O=C(NC1CCCCC1)Oc1cc2oc(=O)sc2cc1Cl	0	25µM	0	0	0	?
Cc1ccc(NCc2cc3cc4c(cc3n(CC(=O)Nc3ccc(C)cc3)c2=O)OCCO4)cc1	0[7.34 µM]	0	-	0	0[7.34 µM]	44.7µM
Cc1ccc(CNC(=O)CCc2nnc3n(C)c(=O)c4sccc4n23)cc1	0	0	0	0	0	0
CCc1ccccc1OCC(=O)Nc1ccc(N2CCCC2)cc1C	?	0	?	0	0	15.8µM
Cc1ccc2nc(N3C(=O)C(O)=C(C(=O)c4ccco4)C3c3ccc(C)o3)sc2c1 (stereo unspecified)	?	0	0	0	0	32µM
COc1ccccc1OC(=O)c1ccc(SC)cc1OC	0	0	?	10µM	0	0
CCOC(=O)CN1C(=O)[C@]2(O[C@H](COc3ccccc3)CC3=CCCC32)c2c(Br)cccc21 (stereo partly specified)	-	-	0	?	-	-
O=C(CSc1nnnn1Cc1ccccc1)NCC(=O)c1ccccc1	0	-	0	0	0	50.1µM
O=C(CSc1nc2c(sc3ccccc32)c(=O)n1Cc1ccco1)NCC1CCCO1 (stereo unspecified)	0	0	?	0	0	0
COc1cc(C(C[N+](=O)[O-])c2c(-c3ccccc3)cc3ccccn23)cc(OC)c1OC (stereo unspecified)	-	0	?	0	-	8.91µM
CCCOc1ccc(N2C(=O)CC(N3CCN(S(=O)(=O)c4ccccc4)CC3)C2=O)cc1 (stereo unspecified)	-	0	?	0	-	0
Cc1occc1C(=O)N/N=C/C1=C(N2CCOCC2)C(=C\c2ccc(Cl)cc2)/CC1	-	0	0	-	-	0
C=CCn1c(C)cc(C(=O)Cn2ncc(Cl)c(Cl)c2=O)c1C	?	?	?	?	?	39.8µM
O=C(CN1Cc2ccccc2OC(c2ccccc2F)C1)NC(c1ccccn1)C(F)(F)F (stereo unspecified)	0	0	-	-	0	-
CC(C)(C)c1cc(CCC(=O)NCCc2ccccn2)cc(C(C)(C)C)c1O	0	0	0	-	0	0
Fc1ccc(CNCCc2c[nH]c3ccccc23)cc1	?	0	10µM	0	0	0
CC1(C)OC(=O)N(CCc2ccccc2)C1(C)O (stereo unspecified)	-	0	0	0	-	0
CC(C)(C)OC(=O)[C@H](Cc1ccccc1)NC(=O)c1nc[nH]c1C(=O)N1CCN(c2ccccc2)CC1	0	0	-	-	0	0
